Assay results taken from PubChem BioAssay (EPA / NIEHS).
“And” between values parts separate entries of the source, which are not always exact repeats. Identical values can stand only once. Some structures have more than one record in an assay (separate samples or runs), and their calls can disagree. The source made the active and inactive calls. Rule for the calls: active = hit-call score of the fitted dose curve at least 0.9, where 1 is the maximum; inactive = score below 0.9.

Tests used:
[1] = read-out: Interleukin-1 alpha (IL1a), IL1A (gene 3552); experiment: BSK_KF3CT_IL1a: BioMAP Diversity Plus: KF3CT Assay for Interleukin-1 alpha (IL1a) Biomarker Activity (AID 2283070); conditions: primary human keratinocytes with fibroblasts; actives raise or lower the signal
In short: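 Human keratinocyte plus foreskin fibroblast primary co-culture, sampled 24 h after chemical dosing. IL-1a measured by ELISA; responses fitted bidirectionally against DMSO baseline (negative control), so gain or loss of signal both count.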

[2] = read-out: TIMP metallopeptidase inhibitor 2 (TIMP2), TIMP2 (gene 7077); experiment: BSK_KF3CT_TIMP2: BioMAP Diversity Plus: KF3CT Assay for TIMP metallopeptidase inhibitor 2 (TIMP2) Biomarker Activity (AID 2283071); conditions: primary human keratinocytes with fibroblasts; actives raise or lower the signal
In short: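 Human primary keratinocyte/foreskin fibroblast co-culture dosed with chemical and sampled at 24 h. TIMP-2 levels quantified by ELISA; bidirectional fitting against DMSO negative control as baseline.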

[3] = read-out: Transforming growth factor beta 1 (TGFb1), TGFB1 (gene 7040); experiment: BSK_KF3CT_TGFb1: BioMAP Diversity Plus: KF3CT Assay for Transforming growth factor beta 1 (TGFb1) Biomarker Activity (AID 2283072); conditions: primary human keratinocytes with fibroblasts; actives raise or lower the signal
In short: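 Human keratinocyte plus foreskin fibroblast primary co-culture, dosed with chemical for 24 h. TGF-b1 quantified by ELISA. Activity fitted bidirectionally against DMSO negative control as baseline.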

[4] = read-out: C-C motif chemokine 2 (Homo sapiens) (UniProt P13500); experiment: BSK_KF3CT_MCP1: BioMAP Diversity Plus: KF3CT Assay for Monocyte Chemoattractant Protein 1 (MCP1/CCL2) Biomarker Activity (AID 2283073); conditions: primary human keratinocytes with fibroblasts; actives raise or lower the signal
In short: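 ELISA read-out of MCP-1, 24 h post-dose, in primary human skin keratinocytes co-cultured with fibroblasts. Parallel SRB staining monitors cytotoxicity; changes fitted both directions relative to DMSO.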

[5] = read-out: Matrix Metallopeptidase 9 (MMP9), MMP9 (gene 4318); experiment: BSK_KF3CT_MMP9: BioMAP Diversity Plus: KF3CT Assay for Matrix Metallopeptidase 9 (MMP9) Biomarker Activity (AID 2283074); conditions: primary human keratinocytes with fibroblasts; actives raise or lower the signal;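 for AC50: MMP9 protein level quantified by ELISA in the co-culture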
In short: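 Keratinocyte plus foreskin fibroblast human primary skin co-culture was dosed with chemical and MMP-9 was quantified by ELISA 24 h later. Bidirectional curve fitting used DMSO as negative control and activity baseline.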

[6] = read-out: urokinase plasminogen activator (uPA), PLAU (gene 5328); experiment: BSK_KF3CT_uPA: BioMAP Diversity Plus: KF3CT Assay for urokinase plasminogen activator (uPA) Biomarker Activity (AID 2283075); conditions: primary human keratinocytes with fibroblasts; actives raise or lower the signal
In short: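 Human keratinocyte plus foreskin fibroblast primary co-culture exposed to chemical for 24 h. uPA levels were quantified by ELISA, and activity was fitted bidirectionally against a DMSO negative-control baseline.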

[7] = read-out: CD40, CD40 (gene 958); experiment: BSK_LPS_CD40: BioMAP Diversity Plus: LPS Assay for CD40 Biomarker Activity (AID 2283076); conditions: primary human HUVEC with PBMC; actives raise or lower the signal
In short: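 In the LPS system of human endothelial cells with peripheral blood mononuclear cells, CD40 levels were read by ELISA 24 h post-treatment. Signal changes in either direction were fitted against the DMSO baseline, with parallel SRB protein staining.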

[8] = read-out: Interleukin-8 (IL8), CXCL8 (gene 3576); experiment: BSK_LPS_IL8: BioMAP Diversity Plus: LPS Assay for Interleukin-8 (IL8) Biomarker Activity (AID 2283078); conditions: primary human HUVEC with PBMC; actives raise or lower the signal
In short: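 ELISA read-out of IL-8 after 24 h chemical treatment of LPS-activated endothelial/PBMC human primary co-cultures. Changes either up or down relative to DMSO; overt cytotoxicity checked by sulforhodamine B staining in parallel wells.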

[9] = BSK_LPS_SRB: Viability Assessment in the BioMAP Diversity Plus: LPS Assay (AID 2283079); conditions: primary human HUVEC with PBMC;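 note: total protein by sulforhodamine B absorbance as a cytotoxicity measure; measured one day after compound addition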
In short: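 SRB viability endpoint: cells fixed with 10% TCA, stained with 0.1% SRB, read at 560 nm, 24 h post-dose. HUVEC/PBMC co-culture; signal change in either direction scored relative to DMSO.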

[10] = read-out: Interleukin-1 alpha (IL1a), IL1A (gene 3552); experiment: BSK_LPS_IL1a: BioMAP Diversity Plus: LPS Assay for Interleukin-1 alpha (IL1a) Biomarker Activity (AID 2283080); conditions: primary human HUVEC with PBMC; actives raise or lower the signal
In short: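 Readout is IL-1a level by ELISA, 24 h post-dose, fitted as gain or loss relative to DMSO. System: LPS-activated human primary co-culture of vascular endothelium and peripheral blood mononuclear cells, with parallel SRB total-protein cytotoxicity.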

[11] = read-out: Monocyte Chemoattractant Protein-1 (MCP1), CCL2 (gene 6347); experiment: BSK_LPS_MCP1: BioMAP Diversity Plus: LPS Assay for Monocyte Chemoattractant Protein-1 (MCP1) Biomarker Activity (AID 2283081); conditions: primary human HUVEC with PBMC; actives raise or lower the signal;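 for AC50: secreted MCP-1 protein quantified by ELISA in culture supernatant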
In short: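 Secreted MCP-1 read by ELISA at 24 h post-dosing in an LPS-activated co-culture of endothelial cells with peripheral blood mononuclear cells. Fits run in both directions, DMSO as baseline; parallel SRB staining tracks overt cytotoxicity.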

[12] = BSK_LPS_PGE2: BioMAP Diversity Plus: LPS Assay for Prostaglandin E2 (PGE2) Biomarker Activity (AID 2283082); conditions: primary human HUVEC with PBMC; actives raise or lower the signal;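 for AC50: secreted prostaglandin E2 measured by ELISA in LPS-stimulated co-culture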
In short: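 HUVEC plus PBMC co-culture stimulated with LPS; secreted PGE2 quantified by ELISA 24 h after chemical dosing. Activity fitted bidirectionally against DMSO as negative control and baseline; parallel SRB total-protein staining served as cytotoxicity check.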

[13] = read-out: Macrophage colony-stimulating factor (MCSF), CSF1 (gene 1435); experiment: BSK_LPS_MCSF: BioMAP Diversity Plus: LPS Assay for Macrophage colony-stimulating factor (MCSF) Biomarker Activity (AID 2283083); conditions: primary human HUVEC with PBMC; actives raise or lower the signal
In short: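 Bidirectional fitting against DMSO was applied to M-CSF levels read by ELISA at 24 h post-dose. The system pairs human umbilical vein endothelium with peripheral blood mononuclear cells; parallel SRB staining tracked cytotoxicity.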

[14] = read-out: Tissue Factor, F3 (gene 2152); experiment: BSK_LPS_TissueFactor: BioMAP Diversity Plus: LPS Assay for Tissue Factor Biomarker Activity (AID 2283084); conditions: primary human HUVEC with PBMC; actives raise or lower the signal
In short: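 Compound was added to an endothelial cell/PBMC co-culture, and after 24 h tissue factor (CD142) was read by ELISA. Gain or loss of signal was fitted against a DMSO baseline, and parallel SRB staining (560 nm) tracked overt cytotoxicity.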

[15] = read-out: Tumor necrosis factor (Homo sapiens) (UniProt P01375); experiment: BSK_LPS_TNFa: BioMAP Diversity Plus: LPS Assay for Tumour Necrosis Factor alpha (TNFa) Biomarker Activity (AID 2283085); conditions: primary human HUVEC with PBMC; actives raise or lower the signal;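 for AC50: TNFa protein level quantified by ELISA in the co-culture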
In short: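 Human umbilical vein endothelial cells co-cultured with PBMC were exposed to test chemical and TNFa measured by ELISA 24 h after dosing. Bidirectional curve fitting was done relative to DMSO as negative control and baseline.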

[16] = read-out: Vascular cell adhesion molecule 1 (VCAM1), VCAM1 (gene 7412); experiment: BSK_LPS_VCAM1: BioMAP Diversity Plus: LPS Assay for Vascular cell adhesion molecule 1 (VCAM1) Biomarker Activity (AID 2283086); conditions: primary human HUVEC with PBMC; actives raise or lower the signal
In short: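 Human umbilical vein endothelial cells co-cultured with peripheral blood mononuclear cells under LPS stimulation were exposed to test chemical for 24 h. VCAM-1 levels were then measured by ELISA, with bidirectional curve fitting relative to DMSO as negative control and baseline.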

[17] = read-out: CD38, CD38 (gene 952); experiment: BSK_SAg_CD38: BioMAP Diversity Plus: SAg Assay for CD38 Biomarker Activity (AID 2283087); conditions: primary human HUVEC with PBMC; actives raise or lower the signal
In short: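 Fluorescence ELISA of cell-surface CD38 served as the read-out, with either increase or decrease fitted against DMSO controls. Cells were a human umbilical vein endothelium plus PBMC co-culture under SEB/TSST-1 stimulation, measured 24 h after dosing.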

[18] = read-out: CD40, CD40 (gene 958); experiment: BSK_SAg_CD40: BioMAP Diversity Plus: SAg Assay for CD40 Biomarker Activity (AID 2283088); conditions: primary human HUVEC with PBMC; actives raise or lower the signal
In short: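 CD40 is measured by fluorescence ELISA in an endothelial/PBMC primary human co-culture at 24 h post-dose. Fitting is bidirectional, DMSO baseline. Parallel SRB staining (560 nm) flags cytotoxicity.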

[19] = read-out: E-selectin (Homo sapiens) (UniProt P16581); experiment: BSK_LPS_Eselectin: BioMAP Diversity Plus: LPS Assay for Eselectin Biomarker Activity (AID 2283077); conditions: primary human HUVEC with PBMC; actives raise or lower the signal
In short: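 E-selectin ELISA on LPS-stimulated endothelial cell/PBMC co-cultures, read 24 h post-treatment; gains and losses fitted against DMSO. Parallel SRB staining (0.1% SRB after 10% TCA fixation, 560 nm) flags overt cytotoxicity.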

[20] = read-out: CD69, CD69 (gene 969); experiment: BSK_SAg_CD69: BioMAP Diversity Plus: SAg Assay for CD69 Biomarker Activity (AID 2283089); conditions: primary human HUVEC with PBMC; actives raise or lower the signal;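 for AC50: cell surface CD69 protein quantified by ELISA with fluorescence detection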
In short: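 Primary human vascular co-culture (umbilical vein endothelium with peripheral blood mononuclear cells) exposed to test chemical for 24 h. CD69 levels quantified by fluorescence ELISA; DMSO served as negative control for bidirectional fitting.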

Measured: AC50

Chain of Tumor necrosis factor (Homo sapiens) (P01375 whole entry, looked up): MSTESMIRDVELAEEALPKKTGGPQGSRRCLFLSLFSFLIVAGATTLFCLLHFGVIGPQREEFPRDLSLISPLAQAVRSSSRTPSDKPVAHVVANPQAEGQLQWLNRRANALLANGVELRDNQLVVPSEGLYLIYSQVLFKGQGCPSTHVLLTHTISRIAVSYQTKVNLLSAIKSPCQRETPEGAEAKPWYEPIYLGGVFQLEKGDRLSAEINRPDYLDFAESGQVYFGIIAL
Chain of E-selectin (Homo sapiens) (P16581 whole entry, looked up): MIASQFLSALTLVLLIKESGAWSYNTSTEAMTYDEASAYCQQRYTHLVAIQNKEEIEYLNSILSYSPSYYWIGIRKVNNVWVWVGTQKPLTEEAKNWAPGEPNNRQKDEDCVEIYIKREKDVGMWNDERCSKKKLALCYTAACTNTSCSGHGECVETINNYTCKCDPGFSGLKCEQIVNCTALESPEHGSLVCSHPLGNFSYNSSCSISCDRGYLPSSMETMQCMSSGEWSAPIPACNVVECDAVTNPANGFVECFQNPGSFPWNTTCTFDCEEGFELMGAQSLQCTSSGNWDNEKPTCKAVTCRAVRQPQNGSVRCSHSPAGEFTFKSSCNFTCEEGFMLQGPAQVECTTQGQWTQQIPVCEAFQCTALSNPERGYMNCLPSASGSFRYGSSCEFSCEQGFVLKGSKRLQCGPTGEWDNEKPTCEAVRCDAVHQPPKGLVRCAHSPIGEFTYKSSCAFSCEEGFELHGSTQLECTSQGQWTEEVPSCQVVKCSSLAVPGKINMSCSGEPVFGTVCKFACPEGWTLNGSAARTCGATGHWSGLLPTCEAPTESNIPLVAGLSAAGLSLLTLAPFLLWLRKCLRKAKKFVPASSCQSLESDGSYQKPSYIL

c1ccc2c(c1)sc1ccccc12
active: [12] 0.596 µM
not listed: [19] | [20]
inactive: all other assays above

COP(N)(=S)OC
not listed: [2] | [20]
inactive: all other assays above

c1ccc(OP(Oc2ccccc2)Oc2ccccc2)cc1
not listed: [2] | [20]
inactive: all other assays above

O=C(O)C(F)(OC(F)(F)C(F)(F)C(F)(F)F)C(F)(F)F (stereo unspecified)
active: [8] 18 µM and 12.1 µM | [14] 1.41 µM
inactive: [1] | [2] | [4] | [5] | [6] | [7] | [8] | [9] | [10] | [11] | [12] | [13] | [14] | [15] | [16] | [17] | [18] | [20]

ClC(Cl)=C(c1ccc(Cl)cc1)c1ccccc1Cl
inactive: [12]
active: [1] 7 µM | [2] 3.67 µM | [3] 5.46 µM | [4] 7.15 µM | [5] 4.38 µM | [6] 11.2 µM | [7] 20 µM | [8] 20 µM | [9] 29.6 µM | [10] 26 µM | [11] 29.6 µM | [13] 20 µM | [14] 20 µM | [15] 31.7 µM | [16] 32.9 µM | [17] 20 µM | [18] 20 µM | [20] 14.6 µM

CC(Cl)(Cl)C(=O)O
not listed: [19]
inactive: all other assays above

N#Cc1c(-c2ccc(Cl)cc2)[nH]c(C(F)(F)F)c1Br
inactive: [1] | [2] | [6] | [11] | [13] | [14]
active: [3] 0.186 µM | [4] 0.0621 µM | [5] 3.97 µM | [7] 4.05 µM | [8] 4.18 µM | [9] 3.97 µM | [10] 1.36 µM | [12] 0.949 µM | [15] 0.016 µM | [16] 3.97 µM | [17] 0.343 µM | [18] 0.34 µM | [20] 0.472 µM
